The values that follow come from PubChem BioAssay AID504444 (National Center for Advancing Translational Sciences (NCATS), 2011).

Each structure is given as a SMILES string. Hit rate of the full screen: of about 360,000 compounds, about 7,500 (2.1%) were called active. Inconclusive results (about 20%) are left out. This is one part of a sample in which actives are shown more often than they occur. Calls come from the whole dose curve; as a rule, active = well fitted inhibition curve with a large enough effect; inconclusive = small, poorly fitted or top-dose-only effect, or effect the other way; inactive = flat fitted curve, though single readings scatter.
% is set by controls: 0 for no effect and ±100 for the full control effect; potency is the fitted concentration of half-maximal effect.

The test is described as follows: Nrf2 qHTS screen for inhibitors. Note: nearly all actives have a fitted effect of over 60% in size. Conditions: A549 ARE-Fluc reporter, luciferase luminescence, 18-24 h; series mostly up to 46 µM; activity change, negative = inhibition: at the top concentration. An excerpt: NIH Molecular Libraries Probe Production Network [MLPCN]
NIH Chemical Genomics Center [NCGC]
Assay Provider: Shyam Biswal, Johns Hopkins University
Nrf2 is a transcription factor that maintains cellular redox homoestasis and protects cells from xenobiotics. Nrf2 binds to the antioxidant response element (ARE) to induce gene expression of a broad spectrum of genes that encode for antioxidants. […] Finding a small molecule that act as an inhibitor of Nrf2 function would represent a novel therapeutic target that could lead to improvement in survival of patients undergoing chemo- and/or radio- therapy.
This is the Nrf2 activity measured in the luminescent read.
1. Shibata, T., et al., Genetic Alteration of Keap1 Confers Constitutive Nrf2 Activation and Resistance to Chemotherapy in Gallbladder Cancer. Gastroenterology, 2008.
2. Sjoblom, T., et al., The consensus coding sequences of human breast and colorectal cancers. Science, 2006. 314(5797): p. 268-74.
NCGC Assay Protocol Summary:
A concentration-response assay was performed with A549 ARE_Fluc cells which are suspended in 5% FBS OPTI-MEM. Five uL were dispensed into 1536-well white TC-treated plate using the Kalypsys dispenser to achieve a density of 5000 cells/well in all columns except column 1. The plate is incubated at 37deg C at 5% CO2 for 2 hours before 23 nL of compounds are added with the Kalypsys pin tool equipped with a 1,536-pin array containing 10-nL slotted pins (FP1S10, 0.457-mm diameter, 50.8 mm long; V&P Scientific). The control compounds Budesonide and Staurosporine are both added at a concentration of 2mM and Budesonide is also added as a 1:10 titration, starting at 200uM, to achieve dose-response. After an 18-24 hour incubation at 37deg C at 5% CO2, 5ul of medium is added to column 1. Afterwards 1ul of 5x of CellTiter-Fluor (Promega) is added to every well. The plate is then incubated at 37deg C at 5% CO2 for 30 minutes before they are read on the ViewLux (Perkin Elmer) for a fluorescent read Ex=405(10)/Em=525(10) for a 3 second exposure, 2x binning, and high gain. Then 3 uL of 3x BugLite is dispensed into all wells and the plate is incubated at ambient room temperature for 15 minutes. Afterwards another ViewLux read is performed using the clear filter to get a luminescent read with the settings of 40 second exposure, 2x binning, and high gain. Cytotoxicity is assessed through the first fluorescent read and then biochemical activity against Nrf2 is measured in the luminescent read.
For the molecule `NS(=O)(=O)c1ccc(CCNC(=O)c2ccc(Cl)c(S(=O)(=O)N3CCCCCC3)c2)cc1`, the Potency is 10.3 µM (active).
Regarding `O=C(O)c1cc[c]([Sb](=[O])([OH])[OH])cc1[N+](=O)[O-]`, the “activity change, negative = inhibition” value is 13.5% (inactive).
With `CCn1cc2nc(SCc3ccccc3Cl)n(CCc3ccccc3)c(=O)c2n1`, the Potency was 18.4 µM (active).
In the case of `COc1ccc(-c2nn(CCC#N)cc2C(=O)Nc2ccc(C(C)=O)cc2)cc1`, the “activity change, negative = inhibition” value is -8.88% (inactive).
Turning to `COC(=O)C1=C(c2cc3ccccc3s2)C[C@@H]2CC[C@H]1N2C(=O)NC(C)C`, the “activity change, negative = inhibition” value was -24.6% (inactive).
Turning to `C=C(C)C1(CCCC)C(=O)NC(=S)NC1=O`, the “activity change, negative = inhibition” value is -1.08% (inactive).
Regarding `COC(=O)C1=C(c2ccc(F)cc2OCc2ccccc2)C[C@@H]2CC[C@H]1N2C(=O)NCc1ccc(Cl)cc1`, the Potency was 23.1 µM (active).
Regarding `COC(=O)C1=C(c2ccc(Cl)c(C(F)(F)F)c2)C[C@@H]2CC[C@H]1N2C(=O)NC(C)C`, the “activity change, negative = inhibition” value was -21.4% (inactive).
Regarding `COC1=CC=C2[C@H]3Cc4ccc(OC)c5c4[C@@]2(CCN3C)C1O5` (stereo not given in full), the “activity change, negative = inhibition” value was -4.83% (inactive).
As to `CC/C(=N\NC(=O)c1ccccc1O)c1c(O)n(Cc2ccccc2)c(=O)[nH]c1=O`, the “activity change, negative = inhibition” value was 8.94% (inactive).
For the molecule `CCC1(CC(C)c2ccccc2)C(=O)NC(=O)NC1=O` (stereo not given), the “activity change, negative = inhibition” value was -20.9% (inactive).
Turning to `c1ccc(CCN2CCC3(CC2)OCCO3)cc1`, the “activity change, negative = inhibition” value is 1.07% (inactive).
As for `COc1cc(Cn2c(N)c(C(=O)NCc3ccco3)c3nc4ccccc4nc32)cc(OC)c1OC`, the “activity change, negative = inhibition” value is -29.4% (inactive).
On to `Cn1cc(/C=C/c2nc3ccccc3c(=O)n2-c2ccccc2)c2ccccc21`, for which the “activity change, negative = inhibition” value is -22.8% (inactive).
Regarding `COc1ccc(NC(=O)c2cn(CCC#N)nc2-c2ccc([N+](=O)[O-])cc2)cc1`, the “activity change, negative = inhibition” value was 2.75% (inactive).
On the same count and under the same terms, under `CNCC(O)c1cc(F)c(OCc2ccccc2)c(OCc2ccccc2)c1F` (stereo not given) stands 12.1% (inactive).
Take `CN(C)C(=O)Oc1ccc(NC(=O)N2CCOCC2)cc1`: the “activity change, negative = inhibition” value was 3.42% (inactive).
For the molecule `Cc1ccc(C(C)C)c(OCC(=O)N2CCN(CC(=O)N3CCOCC3)CC2)c1`, the “activity change, negative = inhibition” value was 8.39% (inactive).
Consider `CCCCC(=O)N/N=C/c1c(O)n(-c2ccccc2)c(=O)[nH]c1=O`, for which the “activity change, negative = inhibition” value is 5.34% (inactive).
Consider `Cn1cc(C(=O)OCC(=O)N2CCCC2)c2ccccc21`, for which the “activity change, negative = inhibition” value was 5.8% (inactive).
For the molecule `C[C@]12CCC3C(CC[C@H]4C[C@@H](O)CC[C@]34C)C1CC[C@@H]2O` (stereo not given in full), the “activity change, negative = inhibition” value was -12.6% (inactive).
Consider `Cc1cc(C(=O)OCC(=O)Nc2c(F)cccc2F)c(C)n1C1CC1`, for which the “activity change, negative = inhibition” value is -16.9% (inactive).
As for `c1cc2c(cc1CCNC1CCCCCC1)OCO2`, the “activity change, negative = inhibition” value is 9.17% (inactive).
As to `O=C1C=C(NS(=O)(=O)c2ccccc2)C(=O)c2ccccc21`, the Potency was 23.1 µM (active).
With `CC1([N+](=O)[O-])COP(=O)(Nc2ccc(F)cc2)OC1` (stereo not given), the “activity change, negative = inhibition” value is -6.18% (inactive).
As to `CCCn1c(C(=O)c2ccccc2OC)nc2ccccc21`, the “activity change, negative = inhibition” value was 4.64% (inactive).
As to `Cc1ccc(NC(=O)CN(C)CC(=O)Nc2cccc(F)c2)cc1[N+](=O)[O-]`, the Potency was 11.6 µM (active).
In the case of `O=c1[nH]c(=O)n(CCc2ccc(F)cc2)c(O)c1/C=N/N1CCCCC1`, the “activity change, negative = inhibition” value is -3.29% (inactive).
Regarding `C[C@]12CCC3C(CC[C@H]4C[C@@H](O)CC[C@]34C)C1C[C@@H](O)[C@H]2O` (stereo not given in full), the “activity change, negative = inhibition” value was -26.4% (inactive).
Consider `CCc1ccc(OCC(=O)N2CCN(CC(=O)Nc3ccccc3Cl)CC2)cc1`, for which the “activity change, negative = inhibition” value was 5.6% (inactive).
With `Cc1ccc(Cl)cc1N1CCN(C(=O)C2CCC(CNS(=O)(=O)c3cccs3)CC2)CC1` (stereo not given), the Potency is 10.3 µM (active).
Regarding `CCCCCCCCCCCCn1ccc(=N)cc1`, the Potency was 20.6 µM (active).
As to `CC1CC=CCC12C(=O)NC(=S)NC2=O` (stereo not given), the “activity change, negative = inhibition” value is 13.2% (inactive).
Turning to `O=C1C2(Cl)C3(Cl)C4(Cl)C(Cl)(Cl)C5(Cl)C3(Cl)C1(Cl)C5(Cl)C24Cl` (stereo not given), the “activity change, negative = inhibition” value is -14% (inactive).
On to `CC1CCCN1CCC(C(N)=O)(c1ccccc1)c1ccccc1` (stereo not given), for which the “activity change, negative = inhibition” value is -3.33% (inactive).
Consider `CC(C)Oc1cccc(C(=O)C2CCCN(C3CCOCC3)C2)c1` (stereo not given), for which the “activity change, negative = inhibition” value is -9.14% (inactive).
On the same count and under the same terms, under `c1cc2c(cc1C1OCC3C(c4ccc5c(c4)OCO5)OCC13)OCO2` (stereo not given) stands -12.8% (inactive).
Take `COC(=O)C1=C(c2ccc(F)cc2F)C[C@@H]2CC[C@H]1N2C(=O)NC1CC1`: the “activity change, negative = inhibition” value is 0.179% (inactive).
In the case of `CN(C)CC1Oc2ccccc2OC1(O)c1ccccc1` (stereo not given), the Potency was 14.6 µM (active).
As to `COc1ccc(C2NCc3ccc4c(c3-n3cccc32)OCO4)cc1OC` (stereo not given), the “activity change, negative = inhibition” value was -14.8% (inactive).
`CC1C(=O)OC2CCN3CC=C(COC(=O)C(C)(O)C1(C)O)C23` (stereo not given): the “activity change, negative = inhibition” value is 4.37% (inactive).
As to `C[C@]12CCC3C(CC[C@H]4[C@H](O)[C@H](O)CC[C@]34C)C1CC[C@@H]2O` (stereo not given in full), the “activity change, negative = inhibition” value was 2.28% (inactive).
With `CC(=O)C1(O)CCC2C3CCC4=C(Cl)C(=O)CCC4(C)C3CCC21C` (stereo not given), the “activity change, negative = inhibition” value was -13.3% (inactive).
Regarding `CCOc1ccc(CNC(=O)c2cccc(Nc3nc4ccccc4n4nnnc34)c2)cc1OC`, the Potency was 7.31 µM (active).
Regarding `COC(=O)C1=C(c2c(C)noc2C)C[C@@H]2CC[C@H]1N2C(=O)NCc1ccc2c(c1)OCO2`, the “activity change, negative = inhibition” value is -8.27% (inactive).
